From PubChem
In the library only some 27% were active in any assay of this set; here they are far more common.
CYP2C9 inh: human CYP2C9 inhibition; AID 777; inhibition, % at 5 µM; CYP2C9 Supersomes, luciferin-H conversion, luminescence; actives 20% (n = 96,000); P11712;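 active = blocking of liver enzyme CYP2C9 beyond about 50% at 5 µM, limit read from the data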
sEH activator: increases human soluble epoxide hydrolase activity; purified human sEH enzymatic activity, activator screen; P34913; actives 0.04% (n = 91,000); activation, % at 2 µM; in the data active = activation above about 37%
Target sequence (P34913 whole entry, looked up): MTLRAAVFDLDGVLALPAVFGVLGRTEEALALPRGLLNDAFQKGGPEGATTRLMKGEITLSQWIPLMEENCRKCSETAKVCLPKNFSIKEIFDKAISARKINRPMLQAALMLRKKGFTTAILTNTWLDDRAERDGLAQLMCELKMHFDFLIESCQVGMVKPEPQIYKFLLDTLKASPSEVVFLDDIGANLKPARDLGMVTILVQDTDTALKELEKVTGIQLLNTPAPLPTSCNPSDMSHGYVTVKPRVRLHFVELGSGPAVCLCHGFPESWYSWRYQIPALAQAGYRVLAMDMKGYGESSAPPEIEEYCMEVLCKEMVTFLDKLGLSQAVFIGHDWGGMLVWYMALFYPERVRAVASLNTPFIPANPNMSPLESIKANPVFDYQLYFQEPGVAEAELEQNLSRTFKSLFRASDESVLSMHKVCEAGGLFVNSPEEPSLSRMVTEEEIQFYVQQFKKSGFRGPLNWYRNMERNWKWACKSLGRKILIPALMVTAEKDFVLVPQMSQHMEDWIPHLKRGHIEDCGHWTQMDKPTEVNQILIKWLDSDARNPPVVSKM
CYP2C19 act: cytochrome P450 2C19 (human) activation; AID 1025; recombinant CYP2C19, luciferin-H EGE luminescence; hits give high values; 0 = fully inhibited enzyme, 1 = untreated enzyme; activation factor at 5 µM; 96,000 tested, under 10 active;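 active = activation factor of at least 2 at 5 µM in the primary screen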;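 note: 0 = wells with 2.5 mM tranylcypromine and 1 = vehicle-only wells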
sEH inhibitor: soluble epoxide hydrolase (human) inhibition | recombinant human sEH enzymatic activity assay | inhibition, % at 2 µM | actives 0.34% (n = 91,000); in the data active = inhibition above about 80%
CYP2C19 inhib: human CYP2C19 inhibition; P33261; actives 21% (n = 96,000); CYP2C19 Supersomes, luciferin-H EGE luminescence, 30 min; inhibition, % at 5 µM;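 active = CYP2C19 inhibition above a set limit at 5 µM in the primary screen, cut at about 50% in these data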;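 note: plate controls were negative control wells for no effect and 2.5 mM tranylcypromine positive control for full effect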
CYP2C9 activ: CYP2C9 (human) activation | recombinant CYP2C9, luciferin-H conversion, luminescence; hits give high values; factor 1 = untreated enzyme, 0 = blocked | activation factor at 5 µM | actives 1.4% (n = 96,000);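 active = activation factor of 2 or more for CYP2C9 at a 5 µM dose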;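 note: 0 = sulfaphenazole-blocked wells and 1 = vehicle-only wells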
The depositor's hits bear a star; · = not tested or not shown.

SMILES	CYP2C9 inh	sEH activator	CYP2C19 act	sEH inhibitor	CYP2C19 inhib	CYP2C9 activ
O=S(=O)(c1ccccc1)N1CCN(c2ncccn2)CC1	62*	-15	0.5	17	46	0.4
CCOC(=O)c1c(=O)n(O)c2ccc(OC)cc2[n+]1[O-]	-4	3	1	-3	-1	1
CN(C)S(=O)(=O)c1cccc(N=c2scc(-c3ccc4c(c3)NC(=O)CO4)n2CC2CCCO2)c1 (stereo not given)	50*	-8	0.5	11	46	0.5
CCOC(=O)c1ccccc1-c1csc(NS(=O)(=O)c2ccc(Cl)cc2)n1	99*	13	0.7	-14	33	0
O=C(COC(=O)c1cccc(Oc2ccccc2)c1)NCc1ccco1	25	-16	0.9	15	14	0.8
COc1ccc(OC)c(S(=O)(=O)Nc2ccccc2SC)c1	·	31	·	-38	·	·
CS(=O)(=O)N(CC(=O)N1CCOCC1)Cc1ccccc1	2	13	0.9	-15	12	1
CCN1CC(O)=C(c2nc3ccccc3s2)C1=N	8	-6	0.7	5	31	0.9
O=C(COC(=O)Cc1ccc(S(=O)(=O)N2CCOCC2)s1)Nc1ccc2c(c1)OCO2	21	0	0.9	3	8	0.8
Cc1ccc2c(N)c(C)ccc2c1	11	12	0.3	-13	67*	0.9
CN(Cc1c(O)ccc2c1oc(=O)c1ccccc12)C1CCCCC1	26	·	0.5	·	50*	0.7
Cc1ccc(C)c(OCC(O)CN2C(C)CCCC2C)c1 (stereo not given)	-14	3	1	-1	4	1.1
O=C(CCS(=O)(=O)c1cccs1)NC1CCCCCC1	-1	-26	0.9	26	12	1
O=C(CSc1nnnn1-c1ccccc1)c1cc2ccccc2oc1=O	60*	14	0.6	-15	40	0.4
CCCn1c(=O)c2ccccc2n2c(SCc3c(C(=O)OCC)oc4ccccc34)nnc12	64*	-6	0.4	6	59*	0.4
N#Cc1c(NC(=O)CN2CCOCC2)oc(-c2ccccc2)c1-c1ccccc1	45	-5	0.9	5	12	0.6
Cc1ccc(C(O)P(=O)(OC2CCCCC2)OC2CCCCC2)cc1 (stereo not given)	62*	-4	0.1	2	89*	0.4
Cc1ccc(C)c(NC(=S)NCc2cccn2C)c1	-33	4	0.7	-6	29	1.3
COc1ccc(-c2nnc(SCC(=O)NCc3cccs3)n2C(C)C)cc1	54*	-14	0.3	13	66*	0.5
COC(=O)c1ccc(NC(=O)CSCc2ccc(C)cc2)cc1	90*	-21	0.2	21	75*	0.1
C=CCn1c(=O)c2c(C)c(C)sc2n2c(Nc3ccc(OC)cc3)nnc12	91*	-6	0.8	9	23	0.1
CCn1c(SCC(=O)Nc2cc(OC)c(OC)c(OC)c2)nnc1-c1cccs1	52*	-10	0.8	13	19	0.5
CCOC(=O)CSCC(=O)Nc1c(C(=O)C2CC2)oc2ccccc12	·	-7	·	6	·	·
Cc1noc(C(=O)NCc2ccc(F)cc2)c1Cl	-14	8	0.9	-7	11	1.1
O=C(Nc1ccccc1N1CCCCC1)c1ccc(F)cc1	-1	0	0.8	0	16	1
SMILES	CYP2C9 inh	sEH activator	CYP2C19 act	sEH inhibitor	CYP2C19 inhib	CYP2C9 activ
CC(C)Cc1nnc(NC(=O)c2ccc([N+](=O)[O-])cc2)s1	-27	-6	0.9	8	10	1.3
Cc1cc(C)n(C2=NS(=O)(=O)c3ccccc32)n1	-17	-5	1.1	4	-6	1.2
Nn1c(SCC(=O)N2CCN(S(=O)(=O)c3ccccc3)CC2)nnc1-c1cccs1	-1	11	1	-13	-2	1
Cc1cc(C(=O)OCC(=O)N2CC(C)CC(C)C2)c(C)o1 (stereo not given)	16	11	0.5	-10	55*	0.8
Cc1cccc2cc(CN(CC3CCCO3)C(=O)c3ccco3)c(=O)[nH]c12 (stereo not given)	12	3	0.7	-2	34	0.9
O=C1OCCC1Sc1nc2cc(Cl)ccc2s1 (stereo not given)	-163	·	0.1	·	92*	2.6*
Nc1ccc(C2(c3ccc(N)cc3)C(=O)Nc3ccccc32)cc1	5	-1	0.8	0	16	0.9
COc1ccc(NCc2nc3ccccc3n2CCOc2ccccc2)cc1	79*	7	0.8	-10	25	0.2
O=S(=O)(c1cc(Cl)ccc1Cl)N1CCN(Cc2ccc3c(c2)OCO3)CC1	-15	9	0.5	-10	50*	1.1
O=C(Nc1cccc(C(F)(F)F)c1)c1ccc(Cn2cc(Br)cn2)o1	69*	-42	0.2	43	85*	0.3
Cc1ccccc1NC(=O)c1cc(S(=O)(=O)N2CCCCC2)cs1	51*	-14	0.7	12	34	0.5
O=C(CCn1c(=O)oc2ccccc21)N1CCOCC1	-10	-4	1.1	4	-10	1.1
COc1cccc(NC2SC(=O)N(c3ccccc3)C2=O)c1 (stereo not given)	22	·	1.1	·	-6	0.8
Cc1ccc(C(=O)NCC(=O)OCC(=O)c2c(N)n(C)c(=O)n(C)c2=O)s1	58*	-8	0.9	8	7	0.4
CN1C(=O)C(=C2CCCCCC2)SC1=S	10	·	0.9	·	14	0.9
O=C(COc1ccccc1)NC(NC(=S)Nc1ccccc1C(=O)O)C(Cl)(Cl)Cl (stereo not given)	82*	15	0.9	-18	10	0.2
O=C(O)C1C2C=CC3(CN(C/C=C/c4ccccc4)C(=O)C13)O2 (stereo not given)	6	·	1	·	-3	0.9
Cc1ccc(-c2nnc(N(C)C(=O)c3cccnc3)s2)cn1	3	2	0.9	-3	6	1
O=[N+]([O-])c1nn(-c2ccccc2)n(O)c1=NCc1ccc2c(c1)OCO2	53*	-9	0.2	11	77*	0.5
Cc1ccccc1OCC(=O)Nc1ccccc1N1CCCCC1	4	14	0.8	-16	17	1
COc1cccc(-c2nn(C)c3sc(C(=O)NCc4ccc5c(c4)OCO5)cc23)c1	87*	9	0.2	-8	76*	0.1
O=C1CCSc2ccc(Cl)cc2N1Cc1cccc(Cl)c1	14	9	0.4	-7	64*	0.9
Cc1cccc(C)c1NC(=O)N1CCC(n2c(=O)[nH]c3ccccc32)CC1	3	8	0.9	-11	8	1
O=C(c1cccc(F)c1)N1CCN(c2cc(N3CCCCC3)c(F)cc2[N+](=O)[O-])CC1	89*	6	0.1	-7	91*	0.1
CC(C)(C)c1ccc(C(=O)Nc2nonc2-c2nc3ccccc3[nH]2)cc1	10	6	0.9	-1	14	0.9
